Assay results as given in PubChem BioAssay (NCATS).
Inconclusive results are not listed. Where a call stands in place of a potency, no number is given. Activity calls are given as the source filed them. Calls follow the shape of the dose curve; as a rule, active = well fitted inhibition curve with a large enough effect; inconclusive = small, poorly fitted or top-dose-only effect; inactive = flat fitted curve, though single readings scatter.
Potency is read from the fitted curve at half-maximal effect.

The compounds below were run against Calcium and integrin-binding protein 1 (Homo sapiens) (UniProt Q99828) (assay: Primary qHTS for Identification of Calcium Integrin Binding Protein 1 (CIB1) Competitor (AID 1508620)). Details: CIB1-GST / FITC-alphaIIb peptide fluorescence polarization; series mostly up to 114 µM.
Sequence of Calcium and integrin-binding protein 1 (Homo sapiens) (Q99828 whole entry, looked up): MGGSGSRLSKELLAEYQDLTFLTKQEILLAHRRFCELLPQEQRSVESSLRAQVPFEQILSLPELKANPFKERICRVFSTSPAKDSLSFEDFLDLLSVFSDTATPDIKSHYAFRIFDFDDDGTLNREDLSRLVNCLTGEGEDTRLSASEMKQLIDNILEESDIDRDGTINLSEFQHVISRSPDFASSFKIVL
Summary of the method: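 CIB1-GST (1 uM final) and compound incubated 15 min at room temperature before adding FITC-alphaIIb peptide tracer (100 nM final). Competition for binding read by fluorescence polarization (ex 480, em 540) after another 15 min at room temperature.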
For Cc1cccc(OC2=NS(=O)(=O)c3ccccc32)c1, the Potency was “inactive”.
Cc1ccc(Cl)cc1NS(=O)(=O)c1cc2c(cc1Cl)CCC(=O)N2 was tested, and the Potency was “inactive”.
Cc1cc2c(s1)c1cnn(Cc3c(F)ccc(C)c3Cl)c(=O)c1n2C was tested, and the Potency was “inactive”.
COc1ccc2nc(-c3cccc(F)c3)sc2c1 was tested, and the Potency was “inactive”.
CN1CCN(Nc2nn3c(=O)c4ccccc4nc3s2)CC1 was tested, and the Potency was “inactive”.
With Cc1cc(C)c(S(=O)(=O)Nc2cccc3cccnc23)c(C)c1 the Potency was “inactive”.
Cc1ccc(C[C@H](C(=O)O)N2C(=O)c3ccc(C(=O)O)cc3C2=O)cc1 was tested, and the Potency was “inactive”.
With N#CN1CCC(NS(=O)(=O)c2ccc(F)cc2)C1 (centres undefined) the Potency was “inactive”.
In the case of O=Cc1c(-c2ccccc2)no[n+]1[O-], the Potency is reported as 50.1 µM (active).
CC(C)(C)OC(=O)Cc1nnc(C(C(=O)OCc2ccccc2)c2ccccc2)o1 (centres undefined) was tested, and the Potency was “inactive”.
With c1ccc(CNCc2nnc(-c3cc4ccccc4[nH]3)s2)cc1 the Potency was “inactive”.
With O=[N+]([O-])c1ccccc1CSc1nc2ncc(Br)cc2[nH]1 the Potency was “inactive”.
In the case of Cc1cc2c(s1)c1cnn(Cc3cc(F)cc(F)c3F)c(=O)c1n2C, the Potency is reported as “inactive”.
For COc1ccc(S(=O)(=O)N2CCN(C(=O)C3COc4ccccc4O3)CC2)cc1 (centres undefined), the Potency was “inactive”.
O=C(CNC(=O)c1ccc(-c2ccccc2)cc1)OC(C(=O)Nc1cc(C(F)(F)F)ccc1Cl)c1ccccc1 (centres undefined) was tested, and the Potency was “inactive”.
With C#CCOc1cccc(-c2nnc3n2N=C(c2ccc(OC)c(OCC(C)=O)c2)CS3)c1 the Potency was “inactive”.
In the case of COc1cc(O)c(C(CC(=O)N2CCCC(c3ccccc3)C2)c2ccc3c(c2)OCO3)c(OC)c1 (centres undefined), the Potency is reported as “inactive”.
CN(C)c1ccc2nc(NC(=S)N3CCN(c4cccc(C(F)(F)F)c4)CC3)sc2c1 was tested, and the Potency was “inactive”.
NC(=O)C1CCN(c2ncc(-c3ccc4c(c3)OC(F)(F)O4)s2)CC1 was tested, and the Potency was “inactive”.
For O=C(Nc1cccc2c1cnn2-c1ccc(F)cc1)c1ccccn1, the Potency was “inactive”.
For O=C(NCCc1nc2ccccc2[nH]1)C1CCCCC1, the Potency was “inactive”.
In the case of Cc1cc(C)nc(NC(=S)N2CCN(c3cc(C#N)cc(C#N)c3)CC2)c1, the Potency is reported as “inactive”.
COc1ccc(C2c3c(n(Cc4ccccc4)cnc3=N)Oc3ccc4ccccc4c32)cc1OC (centres undefined) was tested, and the Potency was “inactive”.
For Cc1cc(C)nc(NC(=S)N2CCN(c3ccc(F)c(F)c3)CC2)c1, the Potency was “inactive”.
For O=C(NCCc1ccc2c(c1)OCO2)c1cc2sccc2[nH]1, the Potency was “inactive”.
COc1ccc(Cn2ncc3c4sc(C)cc4n(C)c3c2=O)cc1F was tested, and the Potency was “inactive”.
For Cc1cc2c(s1)c1cnn(Cc3ccc(F)c(F)c3F)c(=O)c1n2C, the Potency was “inactive”.
With O=C(Nc1ncc(Cc2cccc(C(F)(F)F)c2)s1)c1ccc(-c2cccc([N+](=O)[O-])c2)o1 the Potency was “inactive”.
In the case of O=C1CCc2cc(S(=O)(=O)Nc3ccccc3F)ccc2N1, the Potency is reported as “inactive”.
In the case of CC(=O)Nc1sc2c(c1-c1nc3ccccc3s1)CCN(C1COC1)C2, the Potency is reported as 14.1 µM (active).
Cc1cc(C)nc(NC(=S)N2CCN(c3cc(C(F)(F)F)nc(C)n3)CC2)c1 was tested, and the Potency was “inactive”.
CC(=O)Nc1sc2c(c1-c1ccc(C)cc1)CCNC2 was tested, and the Potency was “inactive”.
With COc1ccc(-n2c(C)c(C(C)=O)c3ccccc32)cc1 the Potency was “inactive”.
For O=S(=O)(c1ccc2c(c1)OCCO2)N1CCN(S(=O)(=O)c2cccc(Cl)c2F)CC1, the Potency was “inactive”.
N#Cc1nc(Nc2cc(F)cc(F)c2)nc(Nc2cc(F)cc(F)c2)n1 was tested, and the Potency was “inactive”.
FC(F)(F)c1ccccc1-c1nc(NCc2ccc(C3CCCCC3)cc2)c2ccccc2n1 was tested, and the Potency was “inactive”.
CC(=O)N1CCN(c2ccc(NCc3ccc4c(c3)OCO4)cc2)CC1 was tested, and the Potency was “inactive”.
For COc1cc(O)c(C(CC(=O)N2CCC(c3ccccc3)CC2)c2ccc(C)cc2)c(OC)c1 (centres undefined), the Potency was “inactive”.
In the case of Cc1ccnc(NC(=S)N2CCc3cccc(C(F)(F)F)c3C2)c1, the Potency is reported as “inactive”.
